Results taken from PubChem BioAssay (Tox21).
Records with an inconclusive call do not appear. The source made the active and inactive calls. Unless noted, the call rests on the fitted dose curve.

Legend:
[1] = Nuclear factor erythroid 2-related factor 2/antioxidant responsive element (Nrf2/ARE) small molecule agonists: luciferase reporter gene qHTS assay in human keratinocytes (AID 1919969); further: nearly all actives have a fitted effect of over 35% in size; further: potency means the concentration at half of the fitted maximal effect
[2] = target: Gonadotropin-releasing hormone receptor (Homo sapiens) (UniProt P30968); assay: Human gonadotropin-releasing hormone receptor (GnRHR) small molecule agonists, calcium flux assay in GnRHR-HEK293 cells (AID 1920063); further: nearly all actives have a fitted effect of over 35% in size; further: potency means the concentration at half of the fitted maximal effect
In short: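 We seeded human GnRHR-expressing HEK293 cells for 18 hours, loaded them with calcium dye for an hour at 37 C, added test compounds, and recorded fluorescence intensity kinetically for three minutes.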

[3] = target: KiSS-1 receptor (Homo sapiens) (UniProt Q969F8); assay: Human kisspeptin (KISS1R) small molecule agonists, calcium flux assay in KISS1R-HEK293 cells (AID 1920064; active means well fitted activation curve with a large enough effect in the repeat runs)
In short: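 Kinetic calcium assay, 1 s sampling over 3 min at Ex/Em 480/540, in HEK293 cells engineered with human KISS1R; compounds delivered in DMSO after 1 h dye loading.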

[4] = G protein-coupled receptor (GPCR) small molecule agonists, calcium flux assay: HEK293 wild type cell line counter screen (AID 1920065)
In short: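 Calcium-sensitive dye, loaded 1 h at 37 C into cells cultured 18 h, reports compound-evoked calcium release as fluorescence (Ex/Em 480/540), measured over 3 min. Agonist mode; 15-point titrations, triplicate.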

[5] = p53 small molecule agonists, cell-based qHTS assay with rat liver microsomes (AID 1963578); further: potency means the concentration at half of the fitted maximal effect
In short: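 p53RE-bla cells were exposed to compounds together with rat liver microsomes (0.5 mg/mL final) and NADPH (0.5 mg/mL final) for 16 h at 37 C, then read by LiveBLAzer beta-lactamase fluorescence after 2 h at room temperature.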

[6] = p53 small molecule agonists, cell-based qHTS assay with human liver microsomes: qHTS cell viability counter screen (AID 1963579); further: nearly all actives have a fitted effect of over 45% in size; further: potency means the concentration at half of the fitted maximal effect
In short: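 p53RE-bla cells (4,000/well) were pre-incubated 5 h at 37 C, then given compounds in DMSO plus human liver microsomes (0.5 mg/mL final) and NADPH (0.5 mg/mL final) for 16 h at 37 C. Viability was read by CellTiter-Glo luminescence.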

[7] = p53 small molecule agonists, cell-based qHTS assay with rat liver microsomes: qHTS cell viability counter screen (AID 1963580); further: nearly all actives have a fitted effect of over 45% in size
In short: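 Intracellular ATP, by CellTiter-Glo luminescence, defines viability. HCT-116 p53RE-bla cells, 4,000 per well, were compound-treated in the presence of rat liver microsomes and NADPH for 16 h at 37 C.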

[8] = p53 small molecule agonists, cell-based qHTS assay: qHTS cell viability counter screen (AID 1963581); further: nearly all actives have a fitted effect of over 45% in size; further: potency means the concentration at half of the fitted maximal effect
In short: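 Following 5 h attachment, HCT-116 p53RE-bla cells took up compound for 16 h at 37 C; the reporter was read with B/G FRET substrate (2 h RT), and viability then via CellTiter-Glo ATP luminescence.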

[9] = cAMP Responsive Elements (CRE) small molecule agonists, cell-based qHTS assay (AID 1963590)
In short: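 A CRE-responsive beta-lactamase reporter in HEK 293T cells was used. Treatment ran 3 h at 37 C; detection used LiveBLAzer B/G FRET substrate for 2 h at room temperature.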

[10] = target: Beta-2 adrenergic receptor (Homo sapiens) (UniProt P07550); assay: Adrenergic beta2 receptor (ADRB2) small molecule antagonists, cell-based qHTS assay (AID 1963592); further: series mostly up to about 92 µM; nearly all actives have a fitted effect of over 50% in size
In short: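 Cells (CHO, stable ADRB2 overexpression) incubated 18-20hr at 37C; compounds added from DMSO; agonist mix (1nM isoproterenol, 100uM IBMX, 25uM Ro-20-1724) added; 0.5hr RT; d2-cAMP and anti-cAMP-cryptate added; 1hr RT; 665/615 nm read.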

[11] = target: D(2) dopamine receptor (Homo sapiens) (UniProt P14416); assay: Dopamine D2 receptor (DRD2) small molecule agonists, cell-based qHTS assay (AID 1963594); further: nearly all actives have a fitted effect of over 35% in size
In short: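 cAMP accumulation in DRD2-HEK293 cells measured by HTRF after 1 h detection; compounds added 10 min before NKH477 (200nM […]) forskolin-analogue stimulation, 30 min at room temperature, with Ro20-1724 present at 0.1 mM final.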

[12] = target: D(2) dopamine receptor (Homo sapiens) (UniProt P14416); assay: Dopamine D2 receptor (DRD2) small molecule antagonists, cell-based qHTS assay (AID 1963595; active means well fitted inhibition curve with a large enough effect in the signal ratio in the repeat runs, with a control signal flat; the % refers to the signal ratio; further: potency means the concentration at half of the fitted maximal effect)
In short: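 HTRF cAMP read-out at 665 and 620 nm emission (340 nm excitation). Antagonist mode: compounds were tested against 12 nM quinpirole in DRD2-HEK293 cells, with 200 nM NKH477 raising cAMP and 0.1 mM Ro20-1724 blocking its breakdown.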

[13] = p53 small molecule agonists, cell-based qHTS assay (AID 1963582; active means well fitted activation curve with a large enough effect in the signal ratio in the repeat runs, not every such curve was filed as active; the % refers to the signal ratio)
In short: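 In this cell-based concentration-response screen, a p53 response element drives beta-lactamase; cells received DMSO-borne compounds after 5 h culture and were incubated a further 16 h before FRET substrate development.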

[14] = target: 5-hydroxytryptamine receptor 2A (Homo sapiens) (UniProt P28223); assay: 5-hydroxytryptamine receptor 2A (HTR2A) small molecule agonists, cell-based qHTS assay (AID 1963587); further: nearly all actives have a fitted effect of over 30% in size
In short: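 Kinetic calcium-flux fluorescence (2 min, 1 sec intervals) after compound addition in agonist mode. HTR2A-CHO cells were cultured 18 h, then dye-loaded 1 h at 37 C.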

[15] = target: Muscarinic acetylcholine receptor M1 (Homo sapiens) (UniProt P11229); assay: Cholinergic receptor muscarinic 1 (CHRM1) small molecule antagonists, cell-based qHTS assay (AID 1963588); further: nearly all actives have a fitted effect of over 40% in size; further: potency means the concentration at half of the fitted maximal effect
In short: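 CHRM1-CHO calcium-flux assay, antagonist mode. Cells were seeded 18 h, dye-loaded 1 h at 37 C and given compound for 5 min at RT, then acetylcholine was added at 50nM. FDSS fluorescence was read 3 min; 15 concentrations, three runs.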

[16] = target: Muscarinic acetylcholine receptor M1 (Homo sapiens) (UniProt P11229); assay: Cholinergic receptor muscarinic 1 (CHRM1) small molecule agonists, cell-based qHTS assay (AID 1963589); further: nearly all actives have a fitted effect of over 35% in size
In short: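 Measures agonist-induced intracellular calcium rise. Stable human CHRM1 CHO line, 1 h dye load at 37 C, compounds from DMSO, kinetic fluorescence read.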

[17] = cAMP Responsive Elements (CRE) small molecule antagonists, cell-based qHTS assay (AID 1963591; active means well fitted inhibition curve with a large enough effect in the signal ratio in the repeat runs, not every such curve was filed as active; the % refers to the signal ratio)
In short: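 HEK293T cells carrying a CRE-driven beta-lactamase reporter receive compound and NKH477 (0.25 uM final) for 3 h. Fluorescence from LiveBLAzer B/G FRET substrate is read after 2 h at room temperature.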

[18] = target: Beta-2 adrenergic receptor (Homo sapiens) (UniProt P07550); assay: Adrenergic beta2 receptor (ADRB2) small molecule agonists, cell-based qHTS assay (AID 1963593);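 further: CHO cells stably overexpressing human ADRB2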
In short: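 CHO cells stably over-expressing ADRB2 were plated overnight at 37C, then dosed with compounds plus a stimulation mix containing 100uM IBMX and 25uM Ro-20-1724 for 0.5hr at room temperature. cAMP was measured by HTRF competition, 1hr.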

[19] = target: 5-hydroxytryptamine receptor 2A (Homo sapiens) (UniProt P28223); assay: 5-hydroxytryptamine receptor 2A (HTR2A) small molecule antagonists, cell-based qHTS assay (AID 1963586); further: nearly all actives have a fitted effect of over 45% in size
In short: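 Antagonist-mode intracellular calcium assay: DOI (4 nM) added after 5 min compound pre-incubation at room temperature to dye-loaded HTR2A-CHO cells. Fluorescence followed for 3 min, sampled every second.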

[20] = p53 small molecule agonists, cell-based qHTS assay with human liver microsomes (AID 1963577)
In short: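 p53RE-bla reporter cells were pre-incubated 5 h at 37 C, then treated with compounds plus human liver microsomes (0.5 mg/mL final) and NADPH (0.5 mg/mL final) for 16 h at 37 C. Beta-lactamase activity was read by LiveBLAzer fluorescence after 2 h at room temperature.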

Measured: Potency

Chain of KiSS-1 receptor (Homo sapiens) (Q969F8 whole entry, looked up): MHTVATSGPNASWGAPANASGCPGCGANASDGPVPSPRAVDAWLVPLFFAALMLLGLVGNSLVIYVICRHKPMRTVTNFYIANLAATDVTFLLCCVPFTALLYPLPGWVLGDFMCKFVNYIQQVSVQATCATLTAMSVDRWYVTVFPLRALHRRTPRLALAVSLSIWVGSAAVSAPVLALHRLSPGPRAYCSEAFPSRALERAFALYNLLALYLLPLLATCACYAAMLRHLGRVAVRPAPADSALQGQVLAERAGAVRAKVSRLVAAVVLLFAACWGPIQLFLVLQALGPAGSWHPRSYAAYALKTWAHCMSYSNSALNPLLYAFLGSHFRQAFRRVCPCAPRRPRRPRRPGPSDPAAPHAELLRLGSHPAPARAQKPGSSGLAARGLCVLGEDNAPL
Chain of 5-hydroxytryptamine receptor 2A (Homo sapiens) (P28223 whole entry, looked up): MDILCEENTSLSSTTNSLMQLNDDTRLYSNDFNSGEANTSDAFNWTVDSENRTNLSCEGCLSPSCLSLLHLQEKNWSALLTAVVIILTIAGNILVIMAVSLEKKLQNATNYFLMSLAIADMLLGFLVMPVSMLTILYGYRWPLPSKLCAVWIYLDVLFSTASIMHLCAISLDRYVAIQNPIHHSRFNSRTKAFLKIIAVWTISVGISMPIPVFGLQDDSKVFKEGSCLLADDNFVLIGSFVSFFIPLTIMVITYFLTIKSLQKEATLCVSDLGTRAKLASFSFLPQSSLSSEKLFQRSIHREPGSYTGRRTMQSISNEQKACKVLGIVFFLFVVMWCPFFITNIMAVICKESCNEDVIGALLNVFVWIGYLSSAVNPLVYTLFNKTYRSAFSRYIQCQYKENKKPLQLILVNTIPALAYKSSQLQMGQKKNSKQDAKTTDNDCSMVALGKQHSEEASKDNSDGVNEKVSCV
Chain of Gonadotropin-releasing hormone receptor (Homo sapiens) (P30968 whole entry, looked up): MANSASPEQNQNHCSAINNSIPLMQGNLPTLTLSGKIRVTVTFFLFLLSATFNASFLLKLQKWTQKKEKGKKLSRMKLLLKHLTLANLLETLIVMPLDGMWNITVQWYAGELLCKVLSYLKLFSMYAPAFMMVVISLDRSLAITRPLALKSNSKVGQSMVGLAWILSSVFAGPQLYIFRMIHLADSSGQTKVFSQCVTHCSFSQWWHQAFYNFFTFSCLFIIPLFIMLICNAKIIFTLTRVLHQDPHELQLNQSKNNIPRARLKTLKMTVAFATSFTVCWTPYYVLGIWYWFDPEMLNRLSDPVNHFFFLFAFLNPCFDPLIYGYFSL
Chain of Muscarinic acetylcholine receptor M1 (Homo sapiens) (P11229 whole entry, looked up): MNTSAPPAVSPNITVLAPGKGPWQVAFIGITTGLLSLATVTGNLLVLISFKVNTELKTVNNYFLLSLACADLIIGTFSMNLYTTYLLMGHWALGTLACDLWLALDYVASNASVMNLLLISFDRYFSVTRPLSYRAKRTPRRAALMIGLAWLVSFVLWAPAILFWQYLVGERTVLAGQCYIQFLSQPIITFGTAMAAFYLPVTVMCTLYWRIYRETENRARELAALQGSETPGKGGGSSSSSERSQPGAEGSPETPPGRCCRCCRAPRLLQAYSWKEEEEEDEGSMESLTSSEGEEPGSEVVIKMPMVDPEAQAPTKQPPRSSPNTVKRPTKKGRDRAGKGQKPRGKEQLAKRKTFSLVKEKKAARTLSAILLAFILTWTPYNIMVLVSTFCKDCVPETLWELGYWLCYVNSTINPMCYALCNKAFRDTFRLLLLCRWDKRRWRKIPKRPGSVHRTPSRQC
Chain of D(2) dopamine receptor (Homo sapiens) (P14416 whole entry, looked up): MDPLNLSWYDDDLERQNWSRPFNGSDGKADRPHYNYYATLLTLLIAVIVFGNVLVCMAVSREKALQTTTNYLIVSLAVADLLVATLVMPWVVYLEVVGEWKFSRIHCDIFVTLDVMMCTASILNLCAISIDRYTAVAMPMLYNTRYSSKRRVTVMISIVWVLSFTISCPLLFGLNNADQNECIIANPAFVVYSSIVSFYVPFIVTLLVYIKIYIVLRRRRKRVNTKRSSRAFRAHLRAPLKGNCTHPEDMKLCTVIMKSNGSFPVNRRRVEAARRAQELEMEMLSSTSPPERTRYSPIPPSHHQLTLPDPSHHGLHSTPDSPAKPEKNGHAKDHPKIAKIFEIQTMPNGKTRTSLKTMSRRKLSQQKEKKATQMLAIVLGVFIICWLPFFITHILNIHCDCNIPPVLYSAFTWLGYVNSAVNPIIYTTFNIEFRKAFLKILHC
Chain of Beta-2 adrenergic receptor (Homo sapiens) (P07550 whole entry, looked up): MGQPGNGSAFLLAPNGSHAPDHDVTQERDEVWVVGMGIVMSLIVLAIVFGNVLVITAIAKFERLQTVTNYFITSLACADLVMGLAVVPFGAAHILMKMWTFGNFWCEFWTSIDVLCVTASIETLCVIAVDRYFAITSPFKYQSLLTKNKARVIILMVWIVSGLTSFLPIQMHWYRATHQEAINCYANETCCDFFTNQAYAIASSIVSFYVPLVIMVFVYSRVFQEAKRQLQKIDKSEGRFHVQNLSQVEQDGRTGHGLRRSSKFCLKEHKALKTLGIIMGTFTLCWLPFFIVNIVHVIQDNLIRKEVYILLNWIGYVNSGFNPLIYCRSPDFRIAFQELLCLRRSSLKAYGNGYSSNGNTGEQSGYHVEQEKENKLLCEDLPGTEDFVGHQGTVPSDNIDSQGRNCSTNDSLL

Nc1nc(F)nc2c1ncn2[C@@H]1O[C@H](CO)[C@@H](O)[C@@H]1O
not listed: [13] | [14] | [15] | [16] | [17] | [18] | [19] | [20]
inactive: all other assays above

CCN(CC)c1ccc(C(=C2C=CC(=[N+](CC)CC)C=C2)c2cc(S(=O)(=O)O)ccc2S(=O)(=O)[O-])cc1
active: [8] 17.8 µM
not listed: [7] | [10] | [11] | [12] | [18] | [19] | [20]
inactive: all other assays above

Cc1ccc(NC(=O)c2ccc(CN3CCN(C)CC3)cc2)cc1Nc1nccc(-c2cccnc2)n1
not listed: [14] | [15] | [16] | [17] | [19] | [20]
inactive: all other assays above

CCCCCOC(=O)Nc1nc(=O)n([C@@H]2O[C@H](C)[C@@H](O)[C@H]2O)cc1F
not listed: [6] | [7] | [13] | [17] | [20]
inactive: all other assays above

CSc1ccc(/C=C2/C(C)=C(CC(=O)O)c3cc(F)ccc32)cc1
inactive: [1] | [2] | [3] | [4] | [20] | [6] | [7] | [10] | [11] | [12]

CCCCCCCCCCCCOCCOS(=O)(=O)O
active: [2] 38.9 µM
not listed: [6] | [8] | [9] | [14] | [17] | [19] | [20]
inactive: all other assays above

O=c1cc(-c2ccccc2)oc2cc(O)cc(O)c12
active: [1] 24.3 µM
not listed: [5] | [9] | [13] | [17] | [18]
inactive: all other assays above

CNCc1ccc(NC(=O)c2c[nH]c3c2C(=O)CCC3)cc1
not listed: [8] | [9] | [10] | [11] | [15] | [16] | [18] | [20]
inactive: all other assays above

CSc1ccc2c(c1)C(N1CCN(C)CC1)Cc1ccccc1S2 (centres undefined)
active: [15] 0.729 µM | [12] 0.0473 µM
not listed: [5] | [9] | [13] | [17] | [18] | [19]
inactive: all other assays above

C[C@H]1O[C@@H](O[C@H]2CC[C@@]3(C)[C@H](CC[C@@H]4[C@@H]3C[C@@H](O)[C@]3(C)[C@@H](C5=CC(=O)OC5)CC[C@]43O)C2)C[C@H](O)[C@@H]1O[C@H]1C[C@H](O)[C@H](O[C@H]2C[C@H](O)[C@H](O[C@@H]3O[C@H](CO)[C@@H](O)[C@H](O)[C@H]3O)[C@@H](C)O2)[C@@H](C)O1
active: [1] 0.531 µM | [8] 0.251 µM
not listed: [7] | [9] | [13] | [17] | [20]
inactive: all other assays above

CC1=NN(c2cc(S(=O)(=O)O)ccc2Cl)C(=O)C1N=Nc1ccccc1 (centres undefined)
not listed: [20]
inactive: all other assays above

CCN=C1C=CC(=C(c2ccc(N(CC)CC)cc2)c2ccc(N(CC)CC)cc2)c2ccccc21
inactive: [1] | [2] | [3] | [4] | [5] | [14] | [15] | [16]
active: [6] 22.8 µM | [8] 36.1 µM

CCC(C)(C)c1ccc(CC(C)CN2C[C@@H](C)O[C@@H](C)C2)cc1 (some centres undefined)
active: [15] 3.65 µM
not listed: [6] | [18] | [20]
inactive: all other assays above

Oc1ccc(Cl)cc1C1CCCC1
active: [6] 36.3 µM
not listed: [5] | [8] | [9] | [12] | [14] | [15] | [17] | [18]
inactive: all other assays above

CNS(=O)(=O)c1cc(C(=O)N2CCC(CCN3C4CCC3CC(n3c(C)nc5ccccc53)C4)(c3cccc(F)c3)CC2)c(Cl)cc1F (centres undefined)
not listed: [9] | [13] | [14] | [15] | [17] | [20]
inactive: all other assays above

COC(=O)C1=C(C)NC(COC(N)=O)=C(C(=O)OC(C)C)C1c1cccc(Cl)c1Cl (centres undefined)
active: [5] 19.9 µM
not listed: [7] | [9] | [13] | [17] | [18] | [20]
inactive: all other assays above
